# High-throughput results (PubChem)
# Giardia FBPA inh-1: Giardia lamblia aldolase inhibition. Potency, µM (series often up to 59.6 µM), without a hit: top-dose activity, negative = inhibition, hits mostly inhibitors. hit rate 0.71% among 290,000. purified Giardia FBPA; further: potency means the concentration at half of the fitted maximal effect; on the % scale 0 is the no-effect control and ±100 the full control effect; nearly all actives have a fitted effect of over 55% in size
# Target sequence (A8B2U2 whole entry, looked up): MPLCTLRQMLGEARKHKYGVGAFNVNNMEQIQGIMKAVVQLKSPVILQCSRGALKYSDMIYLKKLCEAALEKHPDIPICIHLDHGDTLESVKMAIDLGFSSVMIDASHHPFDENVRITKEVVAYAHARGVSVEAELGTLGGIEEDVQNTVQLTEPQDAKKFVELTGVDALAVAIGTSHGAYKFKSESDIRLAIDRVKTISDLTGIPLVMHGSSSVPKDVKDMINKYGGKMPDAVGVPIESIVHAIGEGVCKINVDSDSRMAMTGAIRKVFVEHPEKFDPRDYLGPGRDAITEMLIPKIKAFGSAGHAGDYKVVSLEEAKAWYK
#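 40 nM FBPA preincubated 10 min at RT with compound (up to 57.5 uM final), then substrate plus GAPDH/TPI/NAD/arsenate coupling and diaphorase/resazurin added. Fluorescence read after 20 min at RT, 525/598 nm.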
# Cycloheximide cs: counter-screen hit for Shiga toxin inhibitors, cycloheximide. cell reporter, cycloheximide protein synthesis inhibition counterscreen. max response, %. hit rate 12% among 300,000. AID 2314; in the data active means max response mostly above about 13%, no sharp cut-off; inactive means mostly below about 14%; further: read at 38.3 µM for the half of the compounds with a filed dose; 0% is about no effect
# Shiga inhibitor: inhibitors of Shiga toxin in Vero cells. Vero cells, Shiga toxin protein synthesis inhibition reporter. inhibition, % at 38.7 µM. hit rate 9.2% among 290,000. AID 2315; in the data active means inhibition mostly above about 28%, no sharp cut-off; inactive means mostly below about 43%; further: 0% is about no effect
# Pf growth 96h: P. falciparum growth inhibition at 96 hour, primary screen for plastid delayed-death inhibitors; Potency, µM (top dose mostly 28.7 µM), inactives show top-dose activity change, negative = inhibition, hits mostly inhibitors; P. falciparum luciferase reporter growth, 96 h; hit rate 6.9% among 320,000; further: potency means the concentration at half of the fitted maximal effect; on the % scale 0 is the no-effect control and ±100 the full control effect
#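 Parasite growth measured via integrated firefly luciferase reporter in P. falciparum. Infected erythrocytes at 2% hematocrit, 0.05% parasitemia final were treated 96 hours at 37 C under 5% CO2, and luminescence was read.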
# NS1 function inh: blocks influenza NS1 protein function; hit rate 0.4% among 270,000; Potency, µM (series often up to 46.1 µM), inactives show top-dose activity, positive = more growth; calls by dose curve; further: potency means the concentration at half of the fitted maximal effect; actives are rising curves; nearly all actives have a fitted effect of over 50% in size
#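 Recovery from NS1-induced slow growth read by OD600 in budding yeast switched to galactose assay medium (pH 6.0, -URA) at 1:100 dilution. Compound 23 nl per well; the matching strain lacking NS1 serves as control.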
# Pf growth 48h: P. falciparum growth inhibition at 48 hours (one generation). hit rate 5.9% among 310,000. Potency, µM (series often up to 28.7 µM), for inactives: at the top dose activity change, negative = inhibition, actives largely listed as inhibitors. AID 504832. P. falciparum luciferase growth in erythrocytes, 48 h; further: potency means the concentration at half of the fitted maximal effect; on the % scale 0 is the no-effect control and ±100 the full control effect
#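 Cell-based growth assay: transgenic P. falciparum expressing firefly luciferase, cultured in red cells within RPMI 1640 containing 0.5% w/v Albumax, 24 mM bicarbonate and gentamycin. A drop in luciferase activity indicates inhibition.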
# Giardia growth: inhibitors of Giardia lamblia growth. shares compounds with Giardia FBPA inh-1. hit rate 5% among 1,500. Potency, µM (doses to about 57.5 µM), for inactives: at the highest dose activity change, negative = inhibition, hits mostly inhibitors. Giardia lamblia trophozoite growth inhibition. AID 2785;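 further: potency means the concentration at half of the fitted maximal effect; trophozoites exposed to compound for 48 h at 37 °C; on the % scale 0 is the no-effect control and ±100 the full control effect; nearly all actives have a fitted effect of over 70% in size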
# Mammal cell tox: counter-screen for Giardia aldolase inhibitors: mammalian cell toxicity; shares compounds with Giardia FBPA inh-1; mammalian cell viability counter-screen, qHTS; Potency, µM (doses to about 57.5 µM), without a hit: top-dose viability change, negative = toxicity, usual class: inhibitors; hit rate 4% among 1,500;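 further: Chinese hamster ovary cells used as mammalian cytotoxicity surrogate; viability measured as cellular ATP by luminescence; potency means the concentration at half of the fitted maximal effect; compound exposure lasted 48 h before reading; on the % scale 0 is the no-effect control and ±100 the full control effect; nearly all actives have a fitted effect of over 60% in size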
# Giardia FBPA inh-2: confirmation of Giardia fructose-bisphosphate aldolase inhibitors. shares compounds with Giardia FBPA inh-1. purified Giardia aldolase enzyme activity, qHTS. Potency, µM (titrated, usually from 57.5 µM), for inactives: top-dose activity change, negative = inhibition, most hits filed as inhibitors. hit rate 5% among 1,500. AID 2787; further: potency means the concentration at half of the fitted maximal effect; on the % scale 0 is the no-effect control and ±100 the full control effect; nearly all actives have a fitted effect of over 45% in size
# Rabbit aldolase: selectivity test for Giardia aldolase inhibitors: rabbit aldolase; Potency, µM (top dose mostly 57.5 µM), inactives show top-dose activity, negative = inhibition, usual class: inhibitors; hit rate 4% among 1,500; Rabbit muscle FBPA enzyme inhibition, selectivity counter-screen; shares compounds with Giardia FBPA inh-1; further: potency means the concentration at half of the fitted maximal effect; on the % scale 0 is the no-effect control and ±100 the full control effect; nearly all actives have a fitted effect of over 60% in size
# Target sequence (P00883 whole entry, looked up): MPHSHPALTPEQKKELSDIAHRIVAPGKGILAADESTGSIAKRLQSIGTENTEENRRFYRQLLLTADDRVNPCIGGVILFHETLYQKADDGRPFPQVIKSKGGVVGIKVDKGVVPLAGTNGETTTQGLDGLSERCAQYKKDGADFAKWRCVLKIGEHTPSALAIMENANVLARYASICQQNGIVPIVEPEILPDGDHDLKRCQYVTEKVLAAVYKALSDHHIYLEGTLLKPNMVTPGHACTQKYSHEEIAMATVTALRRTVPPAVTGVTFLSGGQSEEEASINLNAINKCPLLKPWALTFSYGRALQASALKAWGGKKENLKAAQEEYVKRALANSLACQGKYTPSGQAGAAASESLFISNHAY
# GAPDH coupling: counter-screen for Giardia aldolase inhibitors: GAPDH coupling enzyme. shares compounds with Giardia FBPA inh-1. GAPDH coupling enzyme counterscreen, biochemical, qHTS. Potency, µM (top dose mostly 57.5 µM), for the others: at the top dose activity change, negative = inhibition, usual class: inhibitors. hit rate 6% among 1,500. AID 2795; further: potency means the concentration at half of the fitted maximal effect; on the % scale 0 is the no-effect control and ±100 the full control effect; nearly all actives have a fitted effect of over 55% in size
# An asterisk follows results filed as active; ? = inconclusive; nt = no result shown; [ ] = dose if it differs, or a comment. A selection: hits, their analogues and other compounds. The true share with any hit is near 21%. Unless noted, the call rests on the fitted dose curve; in most records, active means well fitted curve in the direction sought with a large enough effect; inconclusive means small, poorly fitted or top-dose-only effect, or another doubt; inactive means no such curve, though single readings can be large; an effect the other way counts as inactive or inconclusive.
SMILES,Giardia FBPA inh-1,Cycloheximide cs,Shiga inhibitor,Pf growth 96h,NS1 function inh,Pf growth 48h,Giardia growth,Mammal cell tox,Giardia FBPA inh-2,Rabbit aldolase,GAPDH coupling
COc1ccccc1OCc1nn[nH]n1,32µM*,1,-4,79%,8%,5%,?,18%,-3%,12%,-9%
O=C(Cc1ccccc1)N1CCN(CCCc2ccccc2)CC1,25µM*,-2,-7,?,9%,1%,50%,1%,-2%,8%,7%
COC1CCCN(Cc2c(C(=O)N3CCN(C4CCCCC4)CC3)nc3ccccn23)C1 (stereo unspecified),nt,-4,12,0%,16%,?,nt,nt,nt,nt,nt
COC(=O)CC1C(=O)NCCN1C(=S)NC(=O)c1sc2ccccc2c1Cl (stereo unspecified),16µM*,-1,-6,?,-1%,22%,13%,3%,5%,8%,12%
Clc1ccccc1CN1CCN(CCCc2ccccc2)CC1,20µM*,-3,25,26%,nt,-10%,-47%,-2%,-1%,7%,9%
N#C/C(=C(/O)COC(=O)c1ccc(O)cc1)c1nc2ccccc2[nH]1,10µM*,-1,11,-16%,-1%,-2%,-15%,1%,-7%,2%,3%
COc1ccc(C(=O)Nc2c(N)nc(SCC(=O)NCC3CCCO3)[nH]c2=O)cc1 (stereo unspecified),nt,-1,-11,17%,3%,39%,nt,nt,nt,nt,nt
CC1CC[C@@]2(OC1)OC1CC3C4CC=C5CC(O)CC[C@@]5(C)C4CC[C@]3(C)C1C2C (stereo partly specified),-1%,nt,nt,nt,nt,nt,nt,nt,nt,nt,nt
CCOc1cc(-c2nc(-c3ccc(OC)cc3)no2)cc(OCC)c1OCC,2%,-3,29,?,-7%,15%,nt,nt,nt,nt,nt
CC[C@H](C)N,-1%,-2,-8,nt,nt,nt,nt,nt,nt,nt,nt
CCCCCCCCCCCCCC/C(C(=O)O)=C(\C)C(=O)O,11%,-8,-5,nt,nt,nt,nt,nt,nt,nt,nt
NC(=O)c1c(NC(=O)c2ccccc2)sc2c1CCN(Cc1ccccc1)C2,16µM*,13*,5,31%,4%,20%,?,-17%,0%,2%,10%
CC(C)C(=O)OC/C(O)=C(\C#N)c1nc2ccccc2[nH]1,20µM*,15,11,35%,nt,-27%,3%[10.4 µM],-8%,-8%,-3%,-15%
C/C(CCC(C)C)=N\NC(=S)NCc1ccccc1,16µM*,10,-4,?,nt,?,23%,16%,8%,9%,7%
COc1cccc(-c2csc(NC(=O)C3CC3)n2)c1,-4%,18,40,212%,-61%,nt,nt,nt,nt,nt,nt
O=c1c2cc([N+](=O)[O-])ccc2nc2n1CCCC2,8%,-1,-5,440%,3%,nt,nt,nt,nt,nt,nt
CCN1CCN(C(c2cccc(OC)c2OC)c2nnnn2Cc2ccco2)CC1 (stereo unspecified),-3%,-2,-7,16%,4%,21%,nt,nt,nt,nt,nt
COc1ccc(/C=N/NC2=NS(=O)(=O)c3ccccc32)cc1,4.5µM*,-1,6,?,5%,?,-7%[10.4 µM],5%,9%,16%,6%
COCCNC(=S)NNc1cccc(C(=O)O)c1,8.9µM*,18,66*,79%,nt,21%,-1%[38.3 µM],4%,0%,1%,-13%
O=C(Nc1cccnc1)c1cc(F)cc(F)c1,1%,-3,19,nt,-9%,33%,nt,nt,nt,nt,nt
Cc1cc(C)nc(N/N=C/C2=C(O)CC(c3ccc(F)cc3)CC2=O)n1 (stereo unspecified),-21%,6,-6,-11%,0%,?,4%[38.3 µM],?,9%,7%,1%
CC(C)C(=O)Nc1sc2c(c1C(N)=O)CCN(Cc1ccccc1)C2,28µM*,-1,-2,62%,0%,29%,3%[10.4 µM],-11%,1%,3%,-18%
CCOc1ccc(NS(=O)(=O)c2ccc(C(=O)NCCN3CCOCC3)cc2)cc1,nt,nt,nt,-12%,nt,58%,nt,nt,nt,nt,nt
Cn1c(CSCc2ccc(Cl)cc2)n[nH]c1=S,-1%,-1,-4,34%,-4%,-10%,nt,nt,nt,nt,nt
CC(=O)N1CCC(N(CCN2CCOCC2)C(=S)Nc2ccc(C)cc2)CC1,7.1µM*,-6,2,?,nt,22%,-19%[38.3 µM],-13%,2%,12%,5%
SMILES,Giardia FBPA inh-1,Cycloheximide cs,Shiga inhibitor,Pf growth 96h,NS1 function inh,Pf growth 48h,Giardia growth,Mammal cell tox,Giardia FBPA inh-2,Rabbit aldolase,GAPDH coupling
CNC(=S)N(CCc1c(C)[nH]c2ccc(Cl)cc12)Cc1cccnc1,18%,6,27,?,-5%,?,nt,nt,nt,nt,nt
CN1CCCC2(CCN(C(=O)c3cnccn3)CC2)C1,-15%,nt,nt,nt,nt,nt,nt,nt,nt,nt,nt
Cc1ccc(NC(=S)N2CCC(c3ccc(C)cc3)C2)cc1 (stereo unspecified),16µM*,46*,98*,2%,nt,51%,-3%[10.4 µM],-15%,11%,7%,18%
COC(OC)[C@@H](C)[C@H](OC)[C@@H](C)[C@H](OC)c1ccccc1,-2%[12.9 µM],nt,nt,nt,nt,nt,nt,nt,nt,nt,nt
COc1ccc(OC)c(-c2csc(NC(=O)c3ccc(F)cc3)n2)c1,22µM*,14,12,?,-27%,?,-9%[10.4 µM],-17%,3%,6%,2%
Cc1cccc(NC(=O)C2CC2c2ccccc2)c1C (stereo unspecified),-5%,7,nt,57%,-12%,0%,nt,nt,nt,nt,nt
C=CCNC(=S)Nc1ccccc1-c1nnc2n1CCCCC2,13µM*,-3,-18,-30%,-6%,-8%,10%[10.4 µM],-2%,1%,4%,19%
Oc1ccc(/C=C/c2nc(-c3ccccc3O)n(-c3ccccc3)n2)cc1,-16%,0,-34,53%,0%,?,nt,nt,nt,nt,nt
